Test results as given in PubChem BioAssay AID1224855 (National Center for Advancing Translational Sciences (NCATS), 2016).
Records with an inconclusive call do not appear. A number with no mark means an inactive call. Calls of active or inactive are those of the source. Calls come from the whole dose curve; as a rule, active = well fitted inhibition curve with a large enough effect; inconclusive = small, poorly fitted or top-dose-only effect; inactive = no such curve, though single readings can be large or run the other way.

Assay: Confirmation assay for measurement of the activity of small molecule inhibitors on Zika virus induced Caspase-3 activity in human iPSC derived neural progenitor cells (hNPCs)
Conditions: hNPC ZIKV-induced caspase-3/7, Caspase-Glo luminescence, 6 h; series mostly up to 46.1 µM; activity, negative = inhibition: at the top concentration
Method in brief: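 In this cell-based assay, neural progenitor cells derived from human iPSCs were infected for 6 h with ZIKV (2 FFU/cell) one hour after compound addition, and caspase activity was quantified as luminescence.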

| SMILES | Potency | activity, negative = inhibition |
| --- | --- | --- |
| COc1cccc(-c2cc(=O)c3ccccc3o2)c1N | 4.89 µM (active) |  |
| O=C(Nc1ccc([N+](=O)[O-])cc1Cl)c1cc(Cl)ccc1O | 1.73 µM (active) |  |
| CS(=O)(=O)c1ccc(-c2cn3ccccc3n2)cc1 | 3.88 µM (active) |  |
| Nc1ccc(-c2ccc3ccccc3n2)cc1 | 3.88 µM (active) |  |
| C/C(=N\O)c1ccc(OCC(=O)N2CCCCC2)cc1 | 7.74 µM (active) |  |
| N#C/C(=C\c1ccc(O)c(O)c1)C(=O)Nc1ccccc1 | 15.5 µM (active) |  |
| NC1CCC(Nc2nc(Nc3ccc(C(=O)N4CCCCC4)cc3)c3ncn(-c4cccc(F)c4)c3n2)CC1 (stereo not drawn) |  | 150% |
| CO[C@H]1C(=O)[C@]2(C)[C@@H](OC)C[C@H]3OC[C@@]3(OC(C)=O)[C@H]2[C@H](OC(=O)c2ccccc2)[C@]2(O)C[C@H](OC(=O)[C@H](O)[C@@H](NC(=O)OC(C)(C)C)c3ccccc3)C(C)=C1C2(C)C |  | 69.4% |
| CC(=NNC(=S)N1CCC1)c1ccccn1 |  | -10.5% |
| O=C(Nc1ccc(C(=O)O)c(O)c1)c1ccccc1 | 4.35 µM (active) |  |
| Cc1cccc(C#Cc2ccccc2)n1 | 3.46 µM (active) |  |
| O=C(O)CCC(=O)c1ccc(-c2ccccc2)cc1 | 19.5 µM (active) |  |
| CN(C)c1cc(NC(=O)CNC(C)(C)C)c(O)c2c1C[C@@H]1C[C@H]3[C@H](N(C)C)C(=O)C(C(N)=O)=C(O)[C@@]3(O)C(=O)C1=C2O |  | -2.46% |
| Cc1csc(NC(=O)c2sc3nc4c(c(C(F)(F)F)c3c2N)CCC4)n1 | 15.5 µM (active) |  |
| COc1ccc(-c2cc(=O)c3c(O)cc(O)cc3o2)cc1O | 9.75 µM (active) |  |
| COc1cccc(-c2ccc(NC(=O)C3=C(C(=O)O)CCC3)c(F)c2)c1 | 2.45 µM (active) |  |
| CC(C(=O)O)c1ccc(-c2ccccc2)c(F)c1 (stereo not drawn) |  | -7.07% |
| COc1ccc2nc(NC(=O)Nc3ccccc3)sc2c1 | 8.69 µM (active) |  |
